Experimental data published in PubChem BioAssay.
Inconclusive results are not listed. The source made the active and inactive calls.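 How the source made its calls, unless noted: active means viability at or below 27.92% in each of two runs, the all-compound median minus 4 SD; inconclusive means no clear call, values can overlap the other calls; inactive means the rest.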

Assays:
[1] = reducers of endogenous Her2 protein level, primary screen, SKBR3 breast tumor cells, AlphaScreen, ATP viability (AID 461;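 active means Her2 level under about 52% in both replicate screens, with viability over 70% of control, limit read from the data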;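 on Her2 level: lower value means less Her2 protein in the cells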;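 on viability: percent of carrier control wells set as 100% viability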); settings: 18-24 h, measured here: SKBR3 viability, ATP luminescence, at 10 µM
[2] = molecular target: Receptor tyrosine-protein kinase erbB-2 (Homo sapiens) (UniProt P04626); experiment: as above; settings: 18-24 h, at 10 µM, stronger effect = lower value
Sequence of Receptor tyrosine-protein kinase erbB-2 (Homo sapiens) (P04626 whole entry, looked up): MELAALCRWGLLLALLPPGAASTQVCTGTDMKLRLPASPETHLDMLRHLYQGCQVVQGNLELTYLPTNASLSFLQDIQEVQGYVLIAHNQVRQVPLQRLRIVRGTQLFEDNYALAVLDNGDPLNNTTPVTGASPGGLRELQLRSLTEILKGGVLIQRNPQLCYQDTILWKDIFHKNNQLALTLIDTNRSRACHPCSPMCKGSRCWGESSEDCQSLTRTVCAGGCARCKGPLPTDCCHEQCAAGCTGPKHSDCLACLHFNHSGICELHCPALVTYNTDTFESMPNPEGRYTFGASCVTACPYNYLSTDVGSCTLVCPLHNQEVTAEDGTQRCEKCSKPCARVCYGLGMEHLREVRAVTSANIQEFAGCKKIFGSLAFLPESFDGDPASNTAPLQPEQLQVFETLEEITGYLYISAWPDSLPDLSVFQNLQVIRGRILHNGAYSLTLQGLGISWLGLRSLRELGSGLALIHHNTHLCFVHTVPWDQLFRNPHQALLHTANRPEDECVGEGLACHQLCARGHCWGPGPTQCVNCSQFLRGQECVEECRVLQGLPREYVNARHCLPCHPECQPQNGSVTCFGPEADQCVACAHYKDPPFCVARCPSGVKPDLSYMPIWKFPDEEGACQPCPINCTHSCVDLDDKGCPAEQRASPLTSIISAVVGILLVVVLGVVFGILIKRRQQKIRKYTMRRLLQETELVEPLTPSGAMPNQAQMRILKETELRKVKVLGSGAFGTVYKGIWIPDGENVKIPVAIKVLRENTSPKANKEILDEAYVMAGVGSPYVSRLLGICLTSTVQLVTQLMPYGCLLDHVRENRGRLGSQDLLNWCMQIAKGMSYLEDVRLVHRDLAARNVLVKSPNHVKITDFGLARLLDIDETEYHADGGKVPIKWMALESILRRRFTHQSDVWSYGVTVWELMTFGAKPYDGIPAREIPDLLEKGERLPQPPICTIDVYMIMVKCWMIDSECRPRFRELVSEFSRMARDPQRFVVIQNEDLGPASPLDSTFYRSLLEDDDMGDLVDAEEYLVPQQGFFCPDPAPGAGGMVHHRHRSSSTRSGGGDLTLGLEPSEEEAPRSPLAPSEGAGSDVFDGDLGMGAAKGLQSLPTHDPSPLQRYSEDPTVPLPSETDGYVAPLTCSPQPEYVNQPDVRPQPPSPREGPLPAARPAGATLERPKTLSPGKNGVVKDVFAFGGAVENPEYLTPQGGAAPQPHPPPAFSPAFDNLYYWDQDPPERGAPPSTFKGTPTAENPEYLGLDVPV

[3] = SK-BR-3 cell growth inhibitors, pilot screen, 24 h, human (AID 572;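 active means viability at or below 10% of carrier control in both of two separate runs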;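 further: compound exposure lasted between 18 and 24 h rather than exactly 24 h; 100% = carrier-treated control wells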); settings: SK-BR-3 viability, CellTiter-Glo luminescence, at 10 µM, stronger effect = lower value
[4] = HUVEC growth inhibition – cell-based, human, primary screen (AID 575;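 active means viability at or below 30% in both replicate assays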;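 further: 100% = median of untreated cell wells with 0.1% DMSO on each plate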); settings: HUVEC proliferation, CellTiter-Glo luminescence, 72 h; at 10 µM; stronger effect = lower value
[5] = growth inhibitors of H69AR lung tumor, primary screen, human, duplicate replicates (AID 580;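 active means viability at or under a set limit in both replicates, limit being median viability minus 3 SD, cut at about 48% in these data, passing the limit was not always enough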;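 further: 100% = mean luminescence of untreated wells and 0% = no signal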); settings: H69AR lung tumor cells viability, ATP luminescence, 72 h; at 10 µM; stronger effect = lower value
[6] = reversal of MRP1-mediated doxorubicin resistance, pilot screen, H69AR cells, doxorubicin co-treatment (AID 601;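 active means viability loss from added drug above about 55%, and viability with drug at most 40%, in both replicates, limit read from the data, passing the limit was not always enough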); settings: CellTiter-Glo, 72 h, at 10 µM; for differential viability (reversal): stronger effect = higher value
[7] = 384-well plate pilot, post-Golgi transport modulator project, inhibition of yeast transport mutant growth (AID 636; in the data active means inhibition above about 31%); settings: absorbance 615 nm, about 18 h, stronger effect = higher value
[8] = growth suppression of yeast trafficking mutant, preliminary HTS, modulators of trafficking downstream of Golgi apparatus project, 1536-format plate, OD 615 nm (AID 637; in the data active means inhibition above about 30%); settings: yeast transport mutant growth, absorbance 615 nm, 18 h; stronger effect = higher value
[9] = OD615 S. cerevisiae growth inhibition, permissive medium, pilot counter-assay, permissive growth control for S. cerevisiae lifespan shortening project (AID 705;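 active means growth inhibition above 25% in both replicates, a cutoff set 3 SD above the mean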); settings: OD615, 24 h, at 10 µM, stronger effect = higher value
[10] = Restrictive medium S. cerevisiae growth inhibition, OD615, pilot screen of yeast lifespan reduction project, restrictive growth control (AID 706;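 active means growth inhibition above a set limit, 3 SD over mean compound inhibition, in both replicates, cut at about 43% in these data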;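 further: modified DeaD lifespan yeast strain shifted to restrictive glucose medium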); settings: OD615, 48 h, at 10 µM, stronger effect = higher value
[11] = viability gain of MRP-1-high H69AR cells under doxorubicin, pilot screen, MRP-1 activator project, CellTiter-Glo, duplicate (AID 807;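 active means viability increase at or above a cutoff of the median across tested compounds plus 3 SD, cut at about 8.5% in these data, passing the limit was not always enough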;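 further: compound pretreatment 18-22 h then 72 h combined with doxorubicin; 0% = doxorubicin alone and 100% = vehicle without doxorubicin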); settings: H69AR viability with doxorubicin, CellTiter-Glo luminescence; at 10 µM; stronger effect = higher value
[12] = growth suppression of beta-catenin knockout HCT116, pilot screen, human colon tumor cells (AID 823;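 active means cell viability at or below a set limit in both duplicate runs, the limit being the all-compound median minus 4 SD, cut at about 23% in these data, passing the limit was not always enough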;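 further: 0% = wells killed by 20 µM Hyamine and 100% = untreated DMSO cell wells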); settings: CellTiter-Glo, 60 h, at 10 µM, stronger effect = lower value
[13] = growth suppression of PTEN-deleted HCT116, pilot screen, cell-based, HCT116 clonal line, CellTiter-Glo (AID 824); settings: 60 h, at 10 µM, stronger effect = lower value;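 further: 0% = 20 µM Hyamine control and 100% = vehicle cell control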
[14] = inhibitors of the yeast RAM network, pilot screen, dse1pr::URA3 reporter, 5-FOA selection (AID 869;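 active means inhibition over a set limit, the all-compound mean plus 3 SD, in both replicate runs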;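 further: 0% = DMSO wells with no growth and 100% = 10 µM 1-NA-PP1 with full growth; RAM network block rescues cells from 5-FOA so hits raise OD615 growth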); settings: S. cerevisiae dse1pr::URA3 5-FOA growth, OD615, 2 d; at 10 µM; stronger effect = higher value; strain carries analog-sensitive mutant Cbk1 kinase
[15] = RAM signaling pathway blockade in yeast – S. cerevisiae, Pdr1DBD-CYC8 efflux-inhibited sensitized strain, primary screen (AID 1298;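 active means RAM network inhibition above 8.4% in each of two replicates, 3 SD over the compound average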;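 further: 0% = DMSO untreated cells without growth and 100% = 10 µM 1-NA-PP1 full growth; higher means more yeast growth rescued from 5-FOA killing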); settings: S. cerevisiae cbk1-as DSE1-URA3 strain, 5-FOA growth OD615, 2 d; at 50 µM; stronger effect = higher value
[16] = H69AR cells + 2 uM doxorubicin, measured here: viability with 2 uM doxorubicin, stronger effect = lower value
[17] = H69AR cells, compound alone cytotoxicity

CCc1cccc(NC(=O)Cn2cc3c(n2)CCCC3)c1
105%: viability [1]
inactive: Her2 level [2] 95.5% | viability [3] 105% | viability [4] 89.8% | viability [5] 94.8% | differential viability (reversal) ([6]; H69AR cells + 2 uM doxorubicin) 4.52% | inhibition [7] -4.53% | inhibition [8] -3.11% | growth inhibition [9] -17.8% | growth inhibition [10] -2.27% | viability increase [11] -1.41% | viability [12] 96.6% | viability [13] 97.2% | inhibition [14] 1.69% | RAM network inhibition [15] 0.42%
94.8%: viability [6, 17]
90.3%: viability [6, 16]

CCN1C(=O)c2ccccc2S(=O)c2ccc(C(=O)NC3CC3)cc21 (stereo not drawn)
inactive: Her2 level [2] 93.5% | viability [3] 100% | viability [4] 105% | viability [5] 105% | differential viability (reversal) ([6]; H69AR cells + 2 uM doxorubicin) 16% | inhibition [7] -2.8% | inhibition [8] 3.77% | growth inhibition [9] 4.88% | growth inhibition [10] 1.4% | viability increase [11] -2.52% | viability [12] 97.6% | viability [13] 95.3% | inhibition [14] 0.16% | RAM network inhibition [15] 1.98%
88.7%: viability [6, 16]
100%: viability [1]
105%: viability [6, 17]

COc1ccc(OCc2nc(C#N)c(N3CCN(c4ccc(OC)cc4)CC3)o2)cc1
94%: viability [1] | viability [6, 17]
79%: viability [6, 16]
active: viability increase [11] 9.38%
inactive: Her2 level [2] 115% | viability [3] 94% | viability [4] 90.6% | viability [5] 94% | differential viability (reversal) ([6]; H69AR cells + 2 uM doxorubicin) 15% | inhibition [7] -3.07% | inhibition [8] -8.17% | growth inhibition [9] -0.985% | growth inhibition [10] -1.77% | viability [12] 72.5% | viability [13] 73.5% | inhibition [14] 1.06% | RAM network inhibition [15] 9.16%

CS(=O)(=O)Nc1ccccc1C(=O)O
98.8%: viability [6, 17]
inactive: Her2 level [2] 80.5% | viability [3] 102% | viability [4] 91.5% | viability [5] 98.8% | differential viability (reversal) ([6]; H69AR cells + 2 uM doxorubicin) 2.55% | inhibition [7] -2.34% | inhibition [8] -5.17% | growth inhibition [9] -7.19% | growth inhibition [10] -1.03% | viability increase [11] -1.2% | viability [12] 94.9% | viability [13] 97.6% | inhibition [14] 0.72% | RAM network inhibition [15] 2.56%
96.3%: viability [6, 16]
102%: viability [1]

COc1ccc(S(=O)(=O)NCc2ccc3c(c2)OCO3)cc1C(=O)O
96.5%: viability [1]
90.1%: viability [6, 17]
93.4%: viability [6, 16]
inactive: Her2 level [2] 84.5% | viability [3] 96.5% | viability [4] 109% | viability [5] 90.1% | differential viability (reversal) ([6]; H69AR cells + 2 uM doxorubicin) -3.31% | inhibition [7] -4.36% | inhibition [8] -0.33% | growth inhibition [9] -4.53% | growth inhibition [10] -6.08% | viability increase [11] -0.34% | viability [12] 96.9% | viability [13] 95.4% | inhibition [14] 1.89% | RAM network inhibition [15] 5.84%

Cc1ccnc2c(N3C(=O)C4C5C=CC(C5)C4(C)C3=O)cccc12 (stereo not drawn)
98%: viability [1]
91.4%: viability [6, 16]
inactive: Her2 level [2] 102% | viability [3] 98% | viability [4] 105% | viability [5] 92.9% | differential viability (reversal) ([6]; H69AR cells + 2 uM doxorubicin) 1.47% | inhibition [7] -3.47% | inhibition [8] -5.5% | growth inhibition [9] -20.2% | growth inhibition [10] -11.7% | viability increase [11] -0.94% | viability [12] 93.3% | viability [13] 95.5% | inhibition [14] 1.86% | RAM network inhibition [15] -1.63%
92.9%: viability [6, 17]

CC1CCC(NC(=O)C2(C)CCC(=O)N2Cc2cccnc2)CC1 (stereo not drawn)
97%: viability [1]
87.5%: viability [6, 16]
inactive: Her2 level [2] 114% | viability [3] 97% | viability [4] 102% | viability [5] 78.6% | differential viability (reversal) ([6]; H69AR cells + 2 uM doxorubicin) -8.95% | inhibition [7] 2.18% | inhibition [8] -5.17% | growth inhibition [9] -12.3% | growth inhibition [10] -10.1% | viability increase [11] 1.23% | viability [12] 107% | viability [13] 98.3% | inhibition [14] 0.41% | RAM network inhibition [15] 1.87%
78.6%: viability [6, 17]

CCOc1cc(C2C3=C(CCCC3=O)N(C)C3=C2C(=O)CCC3)cc(Cl)c1O
104%: viability [6, 17]
inactive: Her2 level [2] 74.5% | viability [3] 106% | viability [4] 105% | viability [5] 104% | differential viability (reversal) ([6]; H69AR cells + 2 uM doxorubicin) 12.8% | inhibition [7] -6.35% | inhibition [8] 0.49% | growth inhibition [9] -11.5% | growth inhibition [10] -16.7% | viability increase [11] 2.27% | viability [12] 96.1% | viability [13] 95.8% | inhibition [14] 1.12% | RAM network inhibition [15] 4.21%
91.5%: viability [6, 16]
106%: viability [1]

CC(=O)c1cccc(NC(=O)CCOc2ccccc2)c1
96.3%: viability [6, 16]
inactive: Her2 level [2] 121% | viability [3] 96% | viability [4] 106% | viability [5] 98.3% | differential viability (reversal) ([6]; H69AR cells + 2 uM doxorubicin) 1.96% | inhibition [7] 1.04% | inhibition [8] -12.8% | growth inhibition [9] 5.62% | growth inhibition [10] 4.36% | viability increase [11] -1.33% | viability [12] 102% | viability [13] 95% | inhibition [14] 1.27% | RAM network inhibition [15] 1.57%
96%: viability [1]
98.3%: viability [6, 17]
